Source: the supplement of paper PMC6555819

Columns and labels:
Assay in all cases: PBM binding z-score (relative to random genomic background probes); higher = stronger binding; sequences stand for … in GC…GCGATTGACAGCGTAGAATGAAGG
[1] = system: RARb homodimer (NR concentration 270 nM)
Procedure, shortened: (§1)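 Custom Agilent 4×180K protein-binding microarrays carried double-stranded probes. Their 34-nt variable regions held direct-repeat seeds, single-nucleotide variants, half-site ablations and random human genomic background sequences. Arrays were incubated 1 h with ligand-free nuclear receptor dimers in PBS pH 7.4, 2% milk, 0.02% Triton X-100, 1 mM DTT, 0.2 mg/mL BSA and 0.4 mg/ml salmon testes DNA. Antibodies against each partner (one per run) detected binding, and scanned fluorescence was regression-normalized. Binding z-scores use random background probes as reference.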

[2] = system: RARg:RXRa (NR concentration 270 nM, RXRa partner concentration 90 nM)
Procedure, shortened: as §1

[3] = system: RARg homodimer (NR concentration 270 nM)
Procedure, shortened: as §1

[4] = system: RXRa DBDmut IVT, anti-RXR (DBD mutation: RXRa K156A/R161A, NR concentration 90 nM)
Procedure, shortened: as §1

[5] = system: RXRa homodimer (NR concentration 180 nM)
Procedure, shortened: as §1

[6] = system: THRa:RXRa (NR concentration 90 nM, RXRa partner concentration 90 nM)
Procedure, shortened: as §1

[7] = system: THRa homodimer (NR concentration 90 nM)
Procedure, shortened: as §1

[8] = system: VDR:RXRa (NR concentration 270 nM, RXRa partner concentration 90 nM)
Procedure, shortened: as §1

[9] = system: VDR homodimer (NR concentration 270 nM)
Procedure, shortened: as §1

Sequence | PBM binding z-score [1] | PBM binding z-score [2] | PBM binding z-score [3] | PBM binding z-score [4] | PBM binding z-score [5] | PBM binding z-score [6] | PBM binding z-score [7] | PBM binding z-score [8] | PBM binding z-score [9]
TAGCCTAGGTCAAATCGGGCCAGTATACGCTATA | 2.7 | 4.3 | 4.47 | 0.997 | 3.31 | 4.59 | 0.89 | 2.7 | 0.378
CCTCGGATGACAGAAGGTCAGAGCTGTCCGCTTT | 2.83 | 2.49 | 2.16 | 0.111 | 2 | 1.95 | -0.359 | 1.21 | 0.287
CAAACTAGGTCACGAAAGGTCAAACTCGAATGAC | 5.84 | 8.21 | 9.05 | 2.91 | 8.85 | 5.26 | 2.82 | 7.13 | 4.06
ATCTCTATGTAAAGTTCAGTGAAAGATCGATAGA | 2.23 | 2.06 | 2.29 | 1.3 | 1.08 | 0.757 | -0.304 | 1.26 | 2.03
CCGACTCGGGCAGAAAGGTTACCATACCATCCGG | 1.59 | 1.41 | 1.02 | -0.246 | 1.6 | 1.01 | -0.699 | 0.699 | -0.0904
GATACAGGGTCAAGGCGAGAGTACGCGTATTGAT | 3.23 | 5.39 | 4.87 | 2.77 | 5.61 | 3.32 | 1.11 | 4.4 | 2.48
AGAGTGAGGTTATTAAGATCAGGGAATTGCGGTC | 1.42 | 1.12 | 0.991 | 1.56 | 1.82 | 2.12 | 1.33 | 2.49 | 1.97
ACAGACAGGTGAGTGAAGGTAACTCAGCTGGACG | 0.005 | 0.297 | 0.64 | -0.506 | 0.428 | 1.51 | -0.394 | -0.401 | -0.355
CATACAGTGTCAGCTAGGCCAGAGTAGGGACGGC | 0.245 | 0.397 | 0.832 | -0.017 | 0.0865 | 0.027 | 0.00703 | -0.152 | -0.455
CCTAGCAAGCCAGGGTCACTCAAGCATTTCGCTT | 2.62 | 2.97 | 2.62 | 0.907 | 3.86 | 3.03 | 1.1 | 2.8 | 1.69
CTCGAAAGGTCGTGCTCAGGAGAGTATACCAAAC | 2.52 | 4.36 | 4.09 | 1.88 | 5.03 | 2.64 | 0.423 | 2.92 | 1.36
CATTACGGGTCACTCCAGGTTATAGCATCGGAGT | 3.31 | 4.59 | 4.57 | 1.53 | 4.65 | 5.06 | 0.963 | 4.52 | 1.83
CAAACTAGGTCAAGTTCAAAGTCGGTTTGTGCCA | 4.52 | 5.17 | 5.92 | 3.84 | 4.23 | 3.52 | 2.16 | 4.94 | 6.29
TCTCGGAGGACAGGAAGGTCAGAGCTTTCCAGAG | 3.54 | 2.42 | 2.34 | 0.51 | 1.69 | 2.1 | 0.256 | 1.57 | 0.37
TAGCCTAGCTCATGGGCCAGTATACCACGCGAAC | -0.141 | -0.422 | -0.314 | -1.22 | -0.408 | -0.643 | -0.48 | -0.717 | -0.464
GCGACTGAGGCATCAGCAGGTTACCATAACTTAA | -0.000366 | -0.216 | -0.35 | -0.168 | -0.0735 | 0.371 | -0.148 | -0.37 | -0.64
CCTTACGGGTCACTAGGTTATAGCACGACGAGCG | 3 | 4.53 | 4.46 | 1.22 | 4.2 | 2.29 | 0.139 | 3.38 | 1.24
CCCAGTTGGTCAGGAGGTCACACACCGGATATGA | 4.41 | 4.87 | 4.25 | -0.0617 | 4.6 | 3.52 | 2.63 | 3.96 | 2.66
CCAGACAGGTGAAAGGCAACTCAGTCTGGTACGC | 0.304 | 0.225 | 0.332 | -0.268 | 0.712 | 0.000923 | -0.701 | -0.108 | 0.202
CAGCCTAGGTCAGGGTCAGTATAGGAGGAACGTT | 4.16 | 4.27 | 4.84 | 0.854 | 3.67 | 3.39 | 1.53 | 2.7 | 1.31
TCGAGTAGGTTGGGGGCATTCAGAATGGCGTCGA | 1.42 | 1.32 | 0.732 | 1.74 | 1.57 | 2.11 | 1.52 | 2.65 | 3.27
ATCGAAAGGTCGTGAGGCGAGTATACAGAAAGGC | 2.55 | 4.39 | 3.91 | 1.28 | 5.34 | 2.49 | -0.00887 | 3.18 | 0.582
TGAATGAGGTTATAAAATCAGGGAACGTTGCAAA | 0.0245 | 1.01 | 0.843 | 0.43 | 1.44 | 1.56 | -0.0954 | 0.918 | 0.227
TCTCGGAGGATACGAAGGTCAGAGCTTTCCAGAG | 2.95 | 1.93 | 2.03 | 0.133 | 1.65 | 1.57 | -0.156 | 0.765 | 0.224
TCATATAGGTATTACAGGTGAAAGTCGGCATCTA | 0.804 | 0.652 | 0.438 | 1.81 | 1.35 | 0.854 | 0.684 | 1.34 | 0.524
ACTAGCAGGCCAAGTTTGAGTCACTCAAACAAAG | -0.195 | 0.0466 | 0.196 | -0.27 | -0.333 | -0.188 | -0.77 | -0.614 | -0.27

Sequence | PBM binding z-score [1] | PBM binding z-score [2] | PBM binding z-score [3] | PBM binding z-score [4] | PBM binding z-score [5] | PBM binding z-score [6] | PBM binding z-score [7] | PBM binding z-score [8] | PBM binding z-score [9]
CGTGCAAGGTCATAGGAGGTCAGTGAAGACAGAT | 5.38 | 7.04 | 7.51 | 4.08 | 7.22 | 5.44 | 2.87 | 6.87 | 4.63
ACAGACAGTTGATGAAGGTAACTCAGGCTATCAT | 0.387 | 0.00583 | 0.279 | 0.223 | 0.183 | 0.764 | 0.154 | 0.101 | 0.0979
GCTCGCAGGACAAGGTCAGAGCTTTGTCCGTAGA | 2.58 | 2.71 | 2.74 | 0.16 | 2.1 | 2.5 | 1.09 | 0.842 | -0.354
TTACCAACGTGAAGGTCGTTGATCCCTCTGTAGA | 1.24 | 0.301 | 0.15 | 0.665 | 1.17 | 1.04 | 0.438 | 1.09 | 1.3
GCTAGCAGGCCATTAGGGTCACTCAATGACGGGC | 2.83 | 2.53 | 2.08 | 0.0923 | 2.42 | 3.37 | 2.03 | 4.6 | 1.91
GCGACTGGGGCATCAGCAGGTTACCATAACTTAA | 0.856 | 0.955 | 0.455 | -0.108 | 0.462 | 1.09 | -0.0496 | 0.0367 | -0.398
AGAATGAGGTTACCATAGATCAGGGAAACGCTTG | 0.58 | 1.89 | 1.72 | 1.13 | 2.38 | 2.59 | 0.611 | 0.941 | 0.117
ATCTCTAGGTAACCGAGTTCAGTGAATGCCGAAC | 1.31 | 0.6 | 0.669 | 1.39 | 0.704 | 1.72 | 0.663 | 5.27 | 4.05
TATACAGTGTCAAAGGCCAGAGTACGAATGTCGA | 1.59 | 1.53 | 1.65 | -0.125 | 1.49 | 0.336 | -0.189 | 0.815 | 0.636
GCTAGCAGGCCATTTGGGTCAATCAATGACGGGC | 1.62 | 0.878 | 1.21 | 0.0646 | 0.805 | 1.87 | 0.12 | 0.778 | -0.0302
CCTATTAGTTGACCATAAGGGCATCCGAAGCTCG | 1.78 | 1.12 | 1.02 | 0.721 | 0.568 | 1.89 | 1.35 | 0.862 | 1.26
TCTCGGAGGACACGAAAGGTCATAGCTCGACATC | 4.89 | 5.58 | 5.34 | 1.71 | 5.3 | 4.24 | 2.12 | 4.71 | 2.67
ATCTCTTGGTAAAGTTCAGTGAAAGATCGATAGA | 2.41 | 2.08 | 2.53 | 2.06 | 1.04 | 0.889 | 0.154 | 1.6 | 2.21
CCTGCTAGGTTATGGTCAGCTAATCTACAGTATG | 0.748 | 0.34 | 0.636 | 0.299 | 0.0468 | 0.383 | -0.417 | -0.216 | -0.337
TCTAGTTGGTCACGGAGGTCACACTCGACGGGTA | 4.42 | 4.61 | 4.99 | 1.2 | 4.54 | 3.59 | 2.56 | 5.86 | 2.99
ACTATTAGTTGAGACGACGGCAACCGATAGGTTG | -0.491 | 0.00753 | 0.223 | -0.0527 | 0.0138 | -0.529 | -0.596 | -0.484 | -0.117
TGAATGGGGTTATAAGATCAGGGAACGTTGCAAA | 1.49 | 2.3 | 0.965 | 1.6 | 3.95 | 2.45 | 1 | 2.58 | 1.23
ACTTACGGGTAAACGAGGTTATAGCACGCGTATA | 1.12 | 0.939 | 0.812 | 0.819 | 1.57 | 3.64 | 0.765 | 4.1 | 1.45
TTACCAAGTTGAAAGGTCGTTGATGCACGCCTTG | 2.1 | 2.9 | 1.34 | 1.31 | 4.21 | 1.92 | -0.189 | 2.65 | 1.58
AGAACGAGGGAACGCTGAGTTGATAGCAGAGTAG | -0.725 | -0.0293 | 0.175 | -0.477 | -0.0289 | -0.362 | -1.15 | -0.0908 | 0.248
TCGAGTAGGTTACCAATGGGGCATTCAACTTTCT | 1.11 | 1.49 | 0.547 | 0.496 | 1.01 | 0.551 | -0.246 | 0.521 | -0.194
AGAACGAAGGCAATGAGTTGATAGCACGGGTGGC | -1.03 | -0.228 | -0.122 | -0.299 | -0.105 | -0.732 | -1.11 | 0.485 | -0.223
CCTCGGAGGACTGAAGGTCAGAGCTGTCCGCTTT | 2.67 | 2.13 | 1.87 | -0.27 | 1.46 | 1.66 | -0.417 | 0.567 | -0.325
CAAACTAGGTCACGAAAGGTCGAAGTCGAATGAC | 5 | 6.14 | 6.69 | 2.17 | 5.66 | 4.65 | 1.9 | 5.72 | 2.3
GCATATATGTAATACAAGGTGAAAGTCCGATTGT | 0.691 | 0.257 | 0.615 | 0.612 | 0.52 | 2.79 | 1.14 | 0.278 | -0.0295
CCTGCTAGGTCGATGGTCAGCTAAAGCAGCTCGC | 0.8 | 0.222 | 0.416 | 0.224 | -0.11 | 0.103 | -0.265 | -0.292 | -0.719
